# Measurements from PubChem BioAssay AID1220 (Sanford-Burnham Center for Chemical Genomics, 2008).
# Hit rate of the full screen: of about 190,000 compounds, about 1,300 (0.68%) were called active. The sample as a whole holds a higher share of actives than the screen did. Values without a mark were called inactive. No stated cut-off is given here; in the data, active means inhibition above about 50%; inactive means the rest.
# Target: Mannose-6-phosphate isomerase (Homo sapiens) (UniProt P34949)
# Sequence (P34949 whole entry, looked up): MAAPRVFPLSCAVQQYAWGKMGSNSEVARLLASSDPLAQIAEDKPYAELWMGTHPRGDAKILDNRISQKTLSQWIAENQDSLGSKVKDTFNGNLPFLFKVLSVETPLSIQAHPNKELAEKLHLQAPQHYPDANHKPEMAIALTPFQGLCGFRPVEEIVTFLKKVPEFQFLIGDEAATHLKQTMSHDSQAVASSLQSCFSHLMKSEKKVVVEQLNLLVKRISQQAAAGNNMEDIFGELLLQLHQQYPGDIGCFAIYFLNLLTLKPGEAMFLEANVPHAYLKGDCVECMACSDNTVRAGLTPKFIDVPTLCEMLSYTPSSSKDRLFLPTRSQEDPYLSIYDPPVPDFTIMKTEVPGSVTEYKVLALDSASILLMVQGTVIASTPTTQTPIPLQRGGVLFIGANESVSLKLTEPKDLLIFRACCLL
# Experiment: MPI inhibition at elevated mannose 6-phosphate – biochemical, fluorescence intensity, high mannose 6-phosphate, primary screen (AID 1220)
# Conditions: recombinant PMI enzyme, coupled fluorescence intensity; at 20 µM; hits give high values
row,SMILES,inhibition
1,CCOc1cc(N2CCOCC2)c(OCC)cc1NC(=O)c1ccc(NC(C)=O)cc1,26.1%
2,Cc1ccc(C2CC(=O)N3CN(Cc4ccco4)CSC3=C2C#N)cc1 (stereo not drawn),62.6% (active)
3,C=CCNc1cc(N2CCCC2)ccc1[N+](=O)[O-],51.8% (active)
4,N#C/C(=C\c1ccc(-c2ccccc2[N+](=O)[O-])o1)C(=O)Nc1nc(-c2cccs2)cs1,53.1% (active)
5,COc1ccc(CCn2c(=O)[nH]c3cc(C(=O)NCCc4ccccc4)ccc3c2=O)cc1OC,-2.6%
6,O=C(c1noc2c1CCCC2)N1CCN(c2ccccc2)CC1,3.6%
7,COc1ccc(OC)c(C2CC(=O)N3CN(c4ccccc4F)CSC3=C2C#N)c1 (stereo not drawn),17.1%
8,O=C(/C=C/c1ccccc1Cl)NCc1ccccc1,7.8%
9,COc1oc(-c2ccccc2C)nc1C(F)(F)F,1.8%
10,CCN(CC)CCCNC(=O)CSc1c2c(nc3cc(Cl)ccc13)CCCC2,-5.8%
11,COc1cc(/C=C(\C#N)C(=O)c2c(C)[nH]c3ccccc23)cc(OC)c1OC,10.2%
12,Cc1ccnc(NC(c2cccnc2)c2ccc3cccnc3c2O)c1 (stereo not drawn),18%
13,Cc1ccc([N+](=O)[O-])cc1S(=O)(=O)NCCc1c(C)[nH]c2c(C)cccc12,-3%
14,Cc1ccc(N2C(=O)/C(=C\c3ccco3)SC2=S)cc1,39.7%
15,Cc1ccc(N=Cc2cc(Cc3ccccc3Cl)cc([N+](=O)[O-])c2O)c(O)c1,56.5% (active)
16,O/N=C/c1cn(-c2ccccc2)nn1,6.9%
17,Cc1cc2nn(-c3cccc4ccccc34)nc2cc1NC(=O)c1cccs1,15.2%
18,O=C(NCc1ccco1)C(C(=O)c1ccccc1)n1ccccc1=O (stereo not drawn),1%
19,Cc1ccc(NC(=O)c2cc(S(=O)(=O)N3CCCCC3)ccc2N2CCOCC2)cc1F,9.5%
20,CCOc1ccc(N(CC(=O)N/N=C/c2cccnc2)S(C)(=O)=O)cc1,-3.8%
21,CS(=O)(=O)N(Cc1ccccc1)c1ccc(C(=O)N2CCOCC2)cc1,11.2%
22,COCCCNC(=S)Nc1ccccc1C,15.8%
23,Cc1cc(C)c2ccc(C)[n+]([O-])c2c1O,-26.8%
24,CCc1nc(Nc2ccc3c(c2)OCO3)c2oc3ccccc3c2n1,23%

row,SMILES,inhibition
1,CCOC(=O)CC1C(=O)NCCN1S(=O)(=O)c1ccccc1 (stereo not drawn),-2.9%
2,CC(C)CC(=O)NC(=S)Nc1ccc(S(=O)(=O)N2CCCC2)cc1,-1%
3,OCC(CO)(CO)N=Cc1cc(Br)ccc1O,27%
4,Oc1ccc(CN2CCN(c3ccccc3)CC2)c2cccnc12,50.5% (active)
5,CCC(C)N(C(=O)CSc1nc(-c2ccccc2)cs1)C1CCS(=O)(=O)C1 (stereo not drawn),3.2%
6,CCn1c(=O)cc(SCC(=O)N2CCN(C)CC2)c2ccccc21,-10.8%
7,COc1ccc2c(c1)CC/C(=C/c1ccncc1)C2=O,11.5%
8,CCN(CC(=O)Nc1cccc(C(C)=O)c1)S(=O)(=O)c1ccc(C)cc1,-6.4%
9,CCOC(=O)Cn1c(=O)oc2cc(S(=O)(=O)Nc3ccc(N(CC)CC)cc3C)ccc21,51.2% (active)
10,NC(=O)c1ccccc1NC(=O)Nc1cccc2ccccc12,19%
11,CCOc1ccc(NC(=O)c2ccc(-n3cccn3)nc2)cc1,2.9%
12,COc1ccc(CNC(=O)COC(=O)/C=C/c2ccco2)cc1,-4.8%
13,N#Cc1c(Nc2ccccc2)sc(C(=O)c2ccc(F)cc2)c1N,1.5%
14,Cn1cnc2cc(NC(=O)c3ccc(Cl)cc3)ccc21,-16.1%
15,OCCCc1cn(-c2ccccc2)c2ccccc12,-13.6%
16,CCN1C(=O)/C(=C/c2ccc(C)o2)N(C)C1=S,28%
17,CC1(C)CC(=O)C(C=Nc2ccc(NC3=C(C#N)C(=O)CC(C)(C)C3)cc2)=C(O)C1,60.4% (active)
18,O=C(Nc1cccc(NC(=O)c2cccs2)c1)c1cccnc1,50.8% (active)
19,Cc1ccc2c(C)[nH]c(=O)cc2c1,8.1%
20,Cc1ccc(-n2nc3ccc(NC(=O)C(C)C)cc3n2)cc1,13.3%
21,CCN(CC)c1ccc(C=Nc2ccccc2C)c(O)c1,66.6% (active)
22,COc1nnc(-c2ccc(N3CCCCC3)c(NC(C)=O)c2)c2ccccc12,-9.2%
23,CN1C(=O)/C(=C\C=C2/CCCN2C)N(C)C1=S,30.5%
24,O=C(c1ccc(S(=O)(=O)N2CCCCC2)cc1)N1CCc2ccccc2C1,11.9%
